ALDH1A1 inh = ALDH1A1 (human) enzyme inhibition; Purified ALDH1A1, NADH fluorescence, propionaldehyde substrate; AID 1030; Potency, µM (doses to about 75.3 µM), without a hit: at the highest dose activity, negative = inhibition, actives largely listed as inhibitors; P00352; 220,000 compounds, 7.3% hits; active = well fitted inhibition curve with a large enough effect, not every such curve was filed as active; inconclusive = small, poorly fitted or top-dose-only effect, or another doubt; inactive = no such curve, though single readings can be large or run the other way;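 note: plate controls were no enzyme wells and a reference inhibitor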
Target sequence (P00352 whole entry, looked up): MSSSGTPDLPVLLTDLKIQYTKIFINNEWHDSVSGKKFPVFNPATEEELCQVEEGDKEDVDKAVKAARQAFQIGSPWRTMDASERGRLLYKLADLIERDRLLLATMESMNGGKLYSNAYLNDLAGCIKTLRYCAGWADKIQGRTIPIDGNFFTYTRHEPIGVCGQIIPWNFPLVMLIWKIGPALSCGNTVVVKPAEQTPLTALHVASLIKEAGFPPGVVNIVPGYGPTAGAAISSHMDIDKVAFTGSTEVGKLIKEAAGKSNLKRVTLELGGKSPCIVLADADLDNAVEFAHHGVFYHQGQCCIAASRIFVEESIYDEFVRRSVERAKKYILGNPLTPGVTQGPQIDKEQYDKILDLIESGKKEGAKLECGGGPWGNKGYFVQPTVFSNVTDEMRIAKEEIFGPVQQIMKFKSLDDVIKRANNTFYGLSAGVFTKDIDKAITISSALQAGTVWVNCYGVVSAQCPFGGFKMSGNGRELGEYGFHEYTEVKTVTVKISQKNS
RORgamma inh = ROR gamma (mouse) transcription inhibition; P51450; Drosophila S2 Gal4-RORgamma UAS-luciferase reporter, 20 h; Potency, µM (highest dose often 53.6 µM), without a hit: at the highest dose activity change, negative = inhibition, usual class: inhibitors; 310,000 compounds, 5.4% hits; AID 2551; note: nearly all actives have a fitted effect of over 60% in size
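Compounds are pin-transferred onto Drosophila Schneider cells expressing a copper-inducible Gal4–ROR gamma transactivation domain fusion. After 1 hr, copper sulfate is added to 700 uM final; luciferase is read 20 hr later.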
PLK1 PBD block = PLK1 (human) polo-box domain binding inhibition | P53350 | Plk1 PBD binding of FITC phosphopeptide, fluorescence polarization | Potency, µM, without a hit: max response, negative = inhibition, most hits filed as inhibitors | 360,000 compounds, 2.8% hits | AID 720504; note: series mostly up to about 57 µM; nearly all actives have a fitted effect of over 65% in size
VP16 counter = counter-screen for ROR gamma inhibitors: Gal4-VP16 reporter; Drosophila S2 Gal4-VP16 UAS-luciferase, luminescence, 20 h; 310,000 compounds, 3.5% hits; Potency, µM (doses to about 53.6 µM), without a hit: top-dose activity, negative = inhibition, usual class: inhibitors; AID 2546;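 note: Gal4-VP16 expression switched on by copper sulfate through the metallothionein promoter; nearly all actives have a fitted effect of over 50% in size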
Sfp PPTase inh = Sfp phosphopantetheinyl transferase inhibition. Q9F4F7. Biochemical Sfp PPTase activity, qHTS. Potency, µM, inactives show largest response in the series, negative = inhibition, usual class: inhibitors. 310,000 compounds, 3.5% hits. AID 1490;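 note: the enzyme is Sfp with the accession as filed and its product quenches rhodamine fluorescence; 0% = enzyme reaction without inhibitor and -100% = no enzyme wells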
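Sfp 15 nM + cpd, 15 min RT; start w/ rhodamine-CoA 5 uM, BHQ-2-YbbR 12.5 uM (final); 50 mM Hepes pH 7.6, 10 mM MgCl2, 0.01% NP-40, 0.01% BSA; read 525/598 nm at 0 and 30 min.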
The depositor's hits bear a star; ? = inconclusive; · = no result given; [ ] = remark or other dose. Most compounds without a hit are left out; they make up all but 12% or so of the library. Unless noted, calls come from the whole dose curve; as a rule, active = well fitted curve in the direction sought with a large enough effect; inconclusive = small, poorly fitted or top-dose-only effect, or another doubt; inactive = no such curve, though single readings can be large; an effect the other way counts as inactive or inconclusive. Unless noted, % is set by controls: 0 for no effect and ±100 for the full control effect; potency is the fitted concentration of half-maximal effect.

SMILES | ALDH1A1 inh | RORgamma inh | PLK1 PBD block | VP16 counter | Sfp PPTase inh
NCCC[C@@H](CC(=O)N[C@@H]1CCCC[C@H]1C(=O)N[C@H](CC(=O)N[C@@H](CCC(=O)O)CC(=O)O)Cc1c[nH]c2ccccc12)NC(=O)C[C@H](CO)NC(=O)[C@@H]1CCCC[C@H]1N | ? | 2% | · | -1% | 7%
ON=C1CCCCC1 | 2% | 28% | · | -1% | ·
C/C(=N/NC(=O)CNC(=O)CCc1ccccc1)c1ccc(Cl)cc1 | · | 32% | -4% | -12% | 14%
CC(=O)c1cccc(-c2ccnc3c2CC(C(=O)Nc2ccc(C(C)C)cc2)O3)c1 (stereo unspecified) | · | · | -4% | · | ·
O=C(NCCc1ccccc1)C1CCN(C(=O)c2sccc2-n2cccc2)CC1 | 4µM* | ? | -1% | ? | 5%
CCN1CCN(c2c(/C=C3\SC(=S)N(Cc4ccco4)C3=O)c(C)c(C#N)c(=O)n2C)CC1 | · | 7.1µM* | 16% | ? | 25µM*
COC(=O)CNC(=O)C(=O)OC | 2% | 13% | · | -5% | -3%
CC(C)/C(=N\NS(=O)(=O)c1ccc(Br)cc1)c1cccs1 | ? | -7% | 24µM* | 5%[10 µM] | 18%
Nc1nsc2ccccc12 | ? | 14µM* | -11% | ? | ?
COc1ccc(NC(=S)NC(=O)/C=C/c2ccc(F)cc2)cc1 | · | ? | 5% | -13% | 13%
N#Cc1ccccc1NC(=O)CNc1ccc(Cl)c(C(F)(F)F)c1 | -10% | ? | 7% | 11µM* | -5%
NNC(=O)c1oc2ccccc2c1-n1cccc1 | 2.2µM* | -39% | -8% | -6% | -11%
Cc1ccc(NC(=O)CSC2=C(C#N)C(c3ccco3)C3=C(CC(C)(C)CC3=O)N2)cc1 (stereo unspecified) | 13µM* | -8% | -5% | -28% | 7%
CCCCC/C=C\C/C=C\CCCCCCCC(=O)NC(C)C(=O)O (stereo unspecified) | 1% | -16% | · | -8% | 11%
Brc1ccc(C2=Nn3c(Cn4nnc5ccccc54)nnc3SC2)cc1 | · | 33% | 12µM* | -2% | 28µM*
C#CCOc1ccccc1CNC1CCN(Cc2ccccc2)CC1 | · | -6% | -15% | 1% | 79µM*
CC(C)OCCCNC(=O)C1CCC(CNS(=O)(=O)c2ccccc2)CC1 (stereo unspecified) | 3.5µM* | 17% | 6% | -1% | 3%
